Screening data (PubChem BioAssay)
PLK1 PBD block – blocks phosphopeptide binding to human PLK1 polo-box domain; Plk1 PBD binding of FITC phosphopeptide, fluorescence polarization; Potency, µM, without a hit: max response, negative = inhibition, actives largely listed as inhibitors; P53350; actives 2.8% (n = 360,000); further: series mostly up to about 57 µM; on the % scale 0 is the no-effect control and ±100 the full control effect; nearly all actives have a fitted effect of over 65% in size
G9a block – G9a (human) methyltransferase inhibition | G9a H3K9 monomethylation, AlphaScreen, 2 h | Potency, µM (highest dose often 102 µM), for the others: at the highest dose activity, negative = inhibition, most hits filed as inhibitors | actives 8.8% (n = 350,000); further: on the % scale 0 is the no-effect control and ±100 the full control effect; nearly all actives have a fitted effect of over 75% in size
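Quantitative HTS format: methyltransferase activity on a biotin-tagged H3K9 peptide is measured by AlphaScreen, using a rabbit anti-monomethyl-H3K9 antibody with streptavidin donor and anti-IgG acceptor beads. Final levels are 20 nM enzyme, 500 nM peptide, 20 uM SAM; 2 h RT.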
BAZ2B block – blocks human BAZ2B | Q9UIF8 | AlphaScreen BAZ2B-H3K14Ac peptide displacement | Potency, µM (doses to about 114 µM), inactives show at the highest dose activity change, negative = inhibition, most hits filed as inhibitors | actives 4.4% (n = 360,000) | AID 504333; further: on the % scale 0 is the no-effect control and ±100 the full control effect; nearly all actives have a fitted effect of over 60% in size
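AlphaScreen displacement of biotin-H3(5-23)K14Ac peptide (50 nM final) from BAZ2B (50 nM final) in PBS pH 7.4, 0.01% Tween-20; complex preformed 30 min RT, then compounds (top 110 uM) 30 min RT, beads 20 min dark.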
HP1b binding inh – HP1-beta chromodomain-methylated histone interaction inhibition | P83916 | AlphaScreen HP1-beta / biotin-H3K9me3 peptide binding | Potency, µM (titrated, usually from 114 µM), without a hit: at the top dose activity change, negative = inhibition, hits mostly inhibitors | actives 0.56% (n = 390,000) | AID 540317; further: nearly all actives have a fitted effect of over 70% in size
Target sequence (P83916 whole entry, looked up): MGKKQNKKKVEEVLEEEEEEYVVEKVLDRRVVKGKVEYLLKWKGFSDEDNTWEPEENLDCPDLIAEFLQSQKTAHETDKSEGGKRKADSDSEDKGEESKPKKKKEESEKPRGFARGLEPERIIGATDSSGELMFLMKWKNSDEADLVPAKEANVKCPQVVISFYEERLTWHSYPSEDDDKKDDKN
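HP1-beta protein (50 nM final) preincubated 30 min at room temperature with biotinylated H3(1-18)K9me3 peptide (50 nM) in PBS pH 7.4, 0.01% Tween-20, then compound added for 30 min. AlphaScreen streptavidin donor/nickel chelate acceptor beads (10 ug/mL final), 30 min dark, luminescence read.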
VDR inhibitor – inhibitors of human vitamin D receptor; Potency, µM, for inactives: max response, negative = inhibition, usual class: inhibitors; VDR-SRC2-3 peptide fluorescence polarization, 2 h; actives 0.93% (n = 400,000); P11473; further: on the % scale 0 is the no-effect control and ±100 the full control effect
Target sequence (P11473 whole entry, looked up): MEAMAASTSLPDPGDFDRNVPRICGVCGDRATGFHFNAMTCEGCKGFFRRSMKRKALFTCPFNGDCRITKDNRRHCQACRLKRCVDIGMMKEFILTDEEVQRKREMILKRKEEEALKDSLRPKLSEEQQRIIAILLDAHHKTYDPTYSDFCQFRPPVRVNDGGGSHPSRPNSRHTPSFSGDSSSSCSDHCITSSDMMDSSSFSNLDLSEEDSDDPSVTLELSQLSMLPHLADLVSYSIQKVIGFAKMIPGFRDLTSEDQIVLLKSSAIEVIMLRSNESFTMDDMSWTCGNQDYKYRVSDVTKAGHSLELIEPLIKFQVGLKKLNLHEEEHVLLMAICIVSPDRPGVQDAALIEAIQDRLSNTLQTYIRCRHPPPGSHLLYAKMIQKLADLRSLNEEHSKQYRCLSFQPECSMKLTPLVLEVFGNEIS
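Fluorescence polarization assay measuring small-molecule disruption of VDR binding to the coregulator peptide SRC2-3. Compounds were pin-transferred (23 nl) into the reagent mix and incubated 2 h at room temperature before reading.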
JMJD2A Tudor inh – blocks the human JMJD2A Tudor domain; actives 4.4% (n = 390,000); Potency, µM (highest dose often 114 µM), without a hit: top-dose activity change, negative = inhibition, most hits filed as inhibitors; O75164; AlphaScreen JMJD2A-Tudor / H3K4me3 peptide binding; AID 504339; further: on the % scale 0 is the no-effect control and ±100 the full control effect; nearly all actives have a fitted effect of over 50% in size
Active calls of the source: *; ? = inconclusive; · = no result shown; ! = a repeat was not active; [ ] = dose if it differs, or a comment. Only some compounds are listed: those with a hit (about 11% of all), similar ones and a draw of the others. The call rests on the fitted dose curve; in most records, active means well fitted curve in the direction sought with a large enough effect; inconclusive means small, poorly fitted or top-dose-only effect, or another doubt; inactive means no such curve, though single readings can be large; an effect the other way counts as inactive or inconclusive. Potency means the concentration at half of the fitted maximal effect.

SMILES	PLK1 PBD block	G9a block	BAZ2B block	HP1b binding inh	VDR inhibitor	JMJD2A Tudor inh
C#CCSc1nnc(-c2ccc(OC)cc2)o1	?	45µM*	0%	-6%	-8%	3%
CN(C)CCNC(=O)c1cccc2ccc(-c3ccc(-c4ccccc4)cc3)nc12	2%	·	·	-13%	-3%	56µM*
Cn1cc(C(=O)N/N=C/C2=C(N3CCOCC3)C(=C\c3ccccc3)/CC2)ccc1=O	-9%	-9%[59 µM]	-4%	14%	6%	-18%
CC1CCCN(C(=O)CN2CCN(C(=O)c3ccco3)CC2)C1 (stereo not drawn)	-13%	25µM*	-6%	34%	16%	-3%
O=C1/C(=C\c2ccco2)SC(=S)N1Cc1ccccc1	-14%	25%[0.501 µM]	11µM*	?	4%	50µM*
Cc1nnc(SCC2=C(C(=O)O)N3C(=O)C(NC(=O)COc4ccc(F)cc4)C3SC2)s1 (stereo not drawn)	?	?	?	6%	79µM*	-24%
CN(C)C(=O)c1ccc(-c2nc(NCc3cccnc3)c3ccccc3n2)cc1	·	·	·	·	-8%	·
CCCCNc1ccc2c3c(cccc13)C(=O)N(CCCC)C2=O	2.1µM*	323%	141%	258%	-5%	171%
O=C(CN1C(=O)CC(c2ccco2)Sc2ccccc21)NCC1CCCO1 (stereo not drawn)	-14%	11µM*	-1%	5%	-1%	-27%
COc1ccc(Oc2c(C(F)(F)F)oc3c(CN4CCCC(C)C4)c(O)ccc3c2=O)cc1 (stereo not drawn)	·	0%[59 µM]	-2%	13%	-3%	-16%
O=C(Nc1cc(Cl)ccc1-n1cncn1)c1ccc([N+](=O)[O-])o1	-23%	50µM*	-32%	-13%	12%	-30%
O=C(O)c1cccc(S(=O)(=O)Nc2ccc([N+](=O)[O-])cc2O)c1	-3%	22µM*	-28%	11%	-7%	?
CCN(CC(=O)Nc1ccc(Br)cc1)CC(=O)Nc1cc(C)on1	-1%	79µM*	14%	21%	-1%	-5%
CN1CCN(c2ccc(NC(=O)c3ccccc3Br)cc2)CC1	1%	?	-14%	23%	3%	-15%
CC(C)c1cc(C(=O)N/N=C/c2ccco2)n[nH]1	7.5µM*	14%	1%	10%	-16%	-19%
Cc1cc(C#N)c(C)n1-c1cc(S(=O)(=O)N2CCOCC2)ccc1N1CCCC1	21µM*	6.3µM*	-37%	-63%	?	?
CC(=O)N[C@@H](CC(=O)O)C(=O)N[C@@H](CCC(=O)O)C(=O)O	·	22%[21.5 µM]	·	·	3%	·
CCc1ccccc1NC(=O)Cn1c(=O)n(Cc2ccccc2)c(=O)c2c(C)c(C(=O)N(C)C)sc21	·	0%[59 µM]	3%	39%	3%	-5%
O=C(Nc1cc(S(=O)(=O)N2CCOCC2)ccc1N1CCCC1)c1ccc(F)cc1	9.5µM*	?	-37%	?	40µM*	-31%
COc1ccc(Cl)cc1NC(=O)CSc1nc2[nH]ncc2c(=O)[nH]1	-5%	·	·	·	·	·
CCOC(=O)CNC(=O)N1CCCC(CCC(=O)NCc2ccc(F)c(F)c2)C1 (stereo not drawn)	-5%	32%	9%	32%	-3%	-8%
O=C1C2C3C=CC(C3)C2C(=O)N1CCc1ccccc1 (stereo not drawn)	-1%	3%[0.501 µM]	?	25%	-6%	-10%
Cc1ccc(NC(=O)CCC(=O)NNC(=O)/C=C/C(=O)O)c(C)c1	-6%	10µM*	-36%	21%	0%	?
O=C(Nc1ccc(F)cc1)[C@H](CSCc1ccccc1)N1Cc2ccccc2C1=O	·	-6%[59 µM]	-8%	21%	-7%	?
Cn1cccc1/C=N/NC(=O)Cc1cccc2ccccc12	-6%	?	14µM*	-12%	4%	?
SMILES	PLK1 PBD block	G9a block	BAZ2B block	HP1b binding inh	VDR inhibitor	JMJD2A Tudor inh
O=S(=O)(NC(CO)Cc1ccccc1)c1ccc(Br)cc1F (stereo not drawn)	-6%	·	·	16%	9%	-14%
COc1cc(-c2ccc3ncnc(N(C)Cc4csc(C)n4)c3c2)cc(OC)c1OC	·	·	·	·	·	-21%
CC(=O)c1cccc(NC(=O)c2cc3nc(-c4ccc(Br)cc4)cc(C(F)(F)F)n3n2)c1	·	6%[59 µM]	2%	19%	5%	7%
c1cc2c(cc1Nc1nc(-c3ccc4c(c3)OCO4)cs1)OCCO2	-6%	?	?	0%	-1%	-32%
Cc1sc2nc(CN3CCOCC3)nc(Oc3ccc(NC(=O)c4ccco4)cc3)c2c1C	?	50µM*!	-34%	-26%	18%	-27%[57.1 µM]
CCOc1ccc(CNC(=O)CCCn2c(=O)c3cccn3c3cccnc32)cc1	·	8%[59 µM]	-22%	22%	-7%	-3%
CCCCn1c(N)c(N(CC(C)C)C(=O)C2CC(=O)N(c3ccc4c(c3)OCCO4)C2)c(=O)[nH]c1=O (stereo not drawn)	-6%	-42%	10%	5%	-24%	-1%
CC(=O)C1(O)Cc2c(O)c3c(c(O)c2C(OC2CC(N)C(O)C(C)O2)C1)C(=O)c1c(O)cccc1C3=O (stereo not drawn)	·	?	·	·	1%	·
Cc1c(C(=O)N2CCc3ccccc3C2)sc2nc(-c3ccccc3)cn12	2%	?	-38%	-2%	2%	-24%
O=C(Nc1ccc2c(c1)nc1n2CCN(Cc2ccccc2)C1)NC1CCCCC1	-18%	22µM*	-3%	22%	-7%	-23%
COc1ccc(-n2nc3ccc(N)cc3n2)cc1	3%	·	·	·	·	·
O=C(Cn1cnc2ccccc21)Nc1cccc([N+](=O)[O-])c1	7%	-5%[12.7 µM]	-5%	31%	-18%	-9%
Cn1ccc(/C=N/N=C2/NC(=O)CS2)n1	1%	10µM*	-20%	39%	-6%	-1%
O=C(CSc1nnc(-c2cccc(Cl)c2)o1)Nc1ccc2c(c1)OCCO2	-2%	-5%[59 µM]	1%	28%	3%	-5%
CC(C)CSc1nc2c(c(=O)[nH]c(=O)n2C)n1CC(O)COc1cccc2ccccc12 (stereo not drawn)	11µM*	4µM*	-9%	?	?	?
Cc1ccc2nc3c(cc(C(=O)NCC4CCCO4)c(=N)n3CCCOC(C)C)c(=O)n2c1 (stereo not drawn)	-6%	56µM*	0%	-11%	-4%	?
C=CCn1c(-c2ccc(Cl)cc2)cnc1SC(C)C(N)=O (stereo not drawn)	-13%	10µM*	?	20%	-15%	-33%
Cc1cccc2c(=O)c(-c3ccc4c(c3)OCO4)c(NC(=O)c3ccco3)oc12	24µM*	5%[0.0925 µM]	-15%	10%	-12%	?
